Experimental data published in PubChem BioAssay (EPA / NIEHS).
Values joined by “and” are separate entries in the source; they are usually repeats but may differ in a detail not shown here. Equal values may be shown once. A structure can be active in one record and inactive in another. Active and inactive are the calls of the source. Rule for the calls: active = hit-call score of the fitted dose curve at least 0.9, where 1 is the maximum; inactive = score below 0.9.

Key:
[1] = read-out: Decorin, DCN (gene 1634); assay: BSK_MyoF_Decorin: BioMAP Diversity Plus: MyoF Assay for Decorin Biomarker Activity (AID 2284265); conditions: primary human lung fibroblasts
Method in brief: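 Human lung fibroblasts in the MyoF system were exposed to compound for 24 h, after which decorin was quantified by ELISA. Activity was fitted in the positive direction relative to DMSO negative control.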

[2] = BSK_MyoF_SRB: Viability Assessment in the BioMAP Diversity Plus: MyoF Assay (AID 2284267); conditions: primary human lung fibroblasts;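 note: total protein by SRB absorbance in parallel cultures as cytotoxicity measure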
Method in brief: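 In this viability endpoint, fibroblasts from human lung are treated for 24 h, TCA-fixed, SRB-stained (0.1%) and read at 560 nm. Gain of signal relative to DMSO defines activity.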

[3] = read-out: Matrix Metallopeptidase 1 (MMP1), MMP1 (gene 4312); assay: BSK_MyoF_MMP1: BioMAP Diversity Plus: MyoF Assay for Matrix Metallopeptidase 1 (MMP1) Biomarker Activity (AID 2284268); conditions: primary human lung fibroblasts
Method in brief: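 ELISA readout of MMP1 in primary human lung fibroblast cultures, 24 h post-dosing. Gain of signal versus DMSO vehicle control defines activity. Parallel SRB staining (0.1% after 10% TCA fixation, 560 nm) flags overt cytotoxicity.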

[4] = read-out: TIMP metallopeptidase inhibitor 1 (TIMP1), TIMP1 (gene 7076); assay: BSK_MyoF_TIMP1: BioMAP Diversity Plus: MyoF Assay for TIMP metallopeptidase inhibitor 1 (TIMP1) Biomarker Activity (AID 2284269); conditions: primary human lung fibroblasts
Method in brief: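 Fibroblasts from human lung are dosed with chemical, cultured 24 h, and assayed for TIMP-1 by ELISA. Increases over the DMSO baseline are scored, with SRB total-protein staining run in parallel for cytotoxicity.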

[5] = read-out: CD69, CD69 (gene 969); assay: BSK_IMphg_CD69: BioMAP Diversity Plus: IMphg Assay for CD69 Biomarker Activity (AID 2284257); conditions: primary human endothelial cells with macrophages
Method in brief: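 Readout is ELISA for CD69 in primary human venular endothelial cell/macrophage co-culture, taken at 24 h post-dosing. SRB staining of parallel cultures gauged overt cytotoxicity; signal increase versus DMSO defined activity.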

[6] = read-out: Eotaxin 3, CCL26 (gene 10344); assay: BSK_BF4T_Eotaxin3: BioMAP Diversity Plus: BF4T Assay for Eotaxin 3 Biomarker Activity (AID 2284258); conditions: primary human bronchial epithelial cells with fibroblasts
Method in brief: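 ELISA measurement of Eotaxin-3 after 24 h chemical exposure in a bronchial epithelial/dermal fibroblast co-culture, with DMSO as baseline. Parallel SRB staining (0.1% SRB after 10% TCA fixation, 560 nm) flagged overt cytotoxicity.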

[7] = read-out: Monocyte Chemoattractant Protein-1 (MCP1), CCL2 (gene 6347); assay: BSK_BF4T_MCP1: BioMAP Diversity Plus: BF4T Assay for Monocyte Chemoattractant Protein-1 (MCP1) Biomarker Activity (AID 2284259); conditions: primary human bronchial epithelial cells with fibroblasts
Method in brief: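 MCP-1 ELISA readout taken 24 h after dosing in the BF4T system (bronchial epithelial cells plus dermal fibroblasts). Parallel SRB total-protein staining flagged cytotoxicity; DMSO served as baseline, positive fitting direction.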

[8] = read-out: CD90, THY1 (gene 7070); assay: BSK_BF4T_CD90: BioMAP Diversity Plus: BF4T Assay for CD90 Biomarker Activity (AID 2284262); conditions: primary human bronchial epithelial cells with fibroblasts
Method in brief: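 CD90 levels by ELISA after 24 h treatment of human bronchial epithelial cell/dermal fibroblast cultures, analysed versus DMSO. Overt cytotoxicity checked in parallel cultures by sulforhodamine B staining.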

[9] = read-out: Interleukin-8 (IL8), CXCL8 (gene 3576); assay: BSK_BF4T_IL8: BioMAP Diversity Plus: BF4T Assay for Interleukin-8 (IL8) Biomarker Activity (AID 2284263); conditions: primary human bronchial epithelial cells with fibroblasts
Method in brief: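 Human bronchial epithelial cells with dermal fibroblasts co-culture; IL-8 measured by ELISA 24 hours after dosing, fitted vs DMSO. Cytotoxicity tracked in parallel cultures by SRB total-protein staining.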

[10] = read-out: Interleukin-1 alpha (IL1a), IL1A (gene 3552); assay: BSK_BF4T_IL1a: BioMAP Diversity Plus: BF4T Assay for Interleukin-1 alpha (IL1a) Biomarker Activity (AID 2284264); conditions: primary human bronchial epithelial cells with fibroblasts
Method in brief: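 ELISA read-out of IL-1α from bronchial epithelial cell/dermal fibroblast co-cultures 24 h after compound addition. Increases scored against DMSO negative control. Cytotoxicity monitored by sulforhodamine B staining of parallel cultures.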

Measured: AC50

CN(C)c1ccc(C(=C2C=CC(=[N+](C)C)C=C2)c2ccccc2)cc1
inactive: [1] | [3]
active: [2] 485 nM | [4] 697 nM

O=C(NCc1ncc(C(F)(F)F)cc1Cl)c1c(Cl)cccc1Cl
inactive: [1] | [2] | [3] | [4]

O=C(NO)c1ccccc1
inactive: [1] | [2] | [3] | [4]

OCC(F)(F)C(F)(F)C(F)(F)C(F)(F)C(F)(F)C(F)(F)C(F)(F)C(F)(F)C(F)(F)C(F)(F)C(F)(F)F
inactive: [5] | [6] | [7] | [8] | [9] | [10] | [1] | [2] | [3] | [4]

Cc1ccc(C(=O)c2ccccc2)cc1
inactive: [1] | [2] | [4]
active: [3] 38.7 µM

CC[N+](CC)(CC)Cc1ccccc1
inactive: [1] | [2] | [3] | [4]

O=C(O)C(F)(F)OC(F)(F)C(F)(F)OC(F)(F)C(F)(F)OC(F)(F)C(F)(F)C(F)(F)C(F)(F)F
active: [5] 40.2 µM and 24.2 µM | [6] 7.32 µM and 7.02 µM | [7] 7.5 µM | [8] 14.6 µM | [9] 53.7 µM | [10] 11 µM and 13.4 µM | [1] 17.3 µM | [2] 13 µM and 9.16 µM | [4] 8.18 µM and 8.09 µM
inactive: [7] | [8] | [9] | [1] | [3]

O=C(O)CCC(F)(F)C(F)(F)C(F)(F)C(F)(F)C(F)(F)C(F)(F)F
inactive: [5] | [6] | [7] | [8] | [9] | [10] | [1] | [2] | [3] | [4]
active: [5] 13.6 µM | [6] 2.88 µM
